Results: PubChem BioAssay (NCATS)
A number with no mark means an inactive call. Activity calls are given as the source filed them.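 Rule for the calls: active = calcium activation more than 3 SD above the typical response in the agonist read; inactive = the rest.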

What follows are compounds tested against Thyrotropin-releasing hormone receptor (Homo sapiens) (UniProt P34981) (assay: qHTS for Small Molecule Agonists and Allosteric Enhancers of Human TRH Receptor: Validation Screen for Agonists (AID 493127;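 note: intracellular calcium rise by fluo-8 fluorescence before TRH EC20 addition; 0% is about no effect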)). Conditions: TRH receptor agonist cell assay; at 2 µM; active compounds read high.
Text: NIH Chemical Genomics Center [NCGC]
NIH Molecular Libraries Probe Centers Network [MLPCN]
Assay Submitter (PI): Marvin Gershengorn
This project aims to identify small drug-like molecules that activate (agonists) the thyrotropin releasing hormone (TRH) receptor (TRHR) or enhance its TRH-stimulated activity (allosteric enhancers). TRHR, a drug-accessible cell surface receptor expressed in specific brain regions, and its ligand TRH have been implicated in several central nervous system disorders, including depression and anxiety. Small molecule TRHR agonists or allosteric enhancers that are metabolically stable and able to cross the blood-brain barrier might serve as probes to elucidate the roles of brain TRH receptors in animal models, and might be valuable as lead compounds for the development of drugs to treat patients with central nervous system disorders.
Upon TRHR-Gq activation in TRHR cells, intracellular calcium is released from stores in the endoplasmic reticulum. […] This validation screen measures compound-induced activation of calcium release.
For the HTS assay freshly prepared cells are plated at a density of 2000/well in 3 ul of complete DMEM medium containing 10% serum in 1536-well plates and cultured over night at 37 C in a humidified incubator with 5% CO2. The next day, 2 ul of a no wash calcium dye (ABD Bioquest) was added to the cells and plates were incubated at room temperature for 1 hour. For the assay, assay plates were loaded into the FDSS kinetic plate reader. A 10 cycle (1 second/cycle) baseline measurement is taken and then the FDSS online 1536 pintool delivers 23 nl of compound library (as well as TRH controls) to the plate. The plate is measured for kinetically at 1 cycle/sec for 180 seconds and is considered to be the agonist portion of the assay (eg, compounds which activate a positive calcium response during this portion are flagged as potential agonists). Following the 180 second read, 1 ul of either an EC20 (positive modulation assay) is delivered by an onboard pipette head. Measurements are taken kinetically for an additional 180 seconds.
TRHR FDSS Screening Protocol
1. Reagent, 3 uL 2000 cells/well 1536 TC treated Black plate in media containing 10% FCS
2. Time, 18 hours, 33.5C 5% CO2 (cells grown at 37C)
3. Reagent, 2 uL ABD fluo-8 Ca dye
4. Time, 30 min-1.5hrs hours, Room temp (6 plates/batch)
5. Detector, EX 480/EM 530C, FDSS 10 cycles baseline (1sec/cycle)
6. Compound, 23 nL of stock solution from library
7. Detector, EX 480/EM 530C, FDSS 230 cycles (1sec/cycle) Agonist mode
8. Compound, 1 ul EC20 of TRH made up in HEPES HBSS, 10 nM final
9. Detector, EX 480/EM 530C, FDSS 100 cycles (1sec/cycle) Potentiator mode

Thyrotropin-releasing hormone receptor (Homo sapiens), sequence (P34981 whole entry, looked up): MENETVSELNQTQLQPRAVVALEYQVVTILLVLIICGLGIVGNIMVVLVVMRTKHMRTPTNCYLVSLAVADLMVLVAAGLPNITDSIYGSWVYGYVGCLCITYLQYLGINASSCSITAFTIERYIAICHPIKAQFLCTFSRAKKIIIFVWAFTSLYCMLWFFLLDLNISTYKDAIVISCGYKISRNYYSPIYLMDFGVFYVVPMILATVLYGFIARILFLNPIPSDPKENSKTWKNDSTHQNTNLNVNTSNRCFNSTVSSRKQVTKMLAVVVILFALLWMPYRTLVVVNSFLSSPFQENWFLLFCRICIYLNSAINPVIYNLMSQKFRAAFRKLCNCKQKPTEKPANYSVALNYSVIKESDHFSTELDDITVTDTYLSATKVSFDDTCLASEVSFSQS

Going from `O=[N+]([O-])c1ccc2nc(N3CCNCC3)ccc2c1` to `CN1CCC(c2c[nH]c3ccc(O)cc23)CC1`, the activation falls from 1.44% to 1%.

Going from `O=[N+]([O-])c1cc(O)c(O)c([N+](=O)[O-])c1` to `NC(Cc1cc(O)c(O)cc1O)C(=O)O` (stereo not given), the activation rises from -0.438% to 1.06%.

First: CN(N=O)c1cc(O)ccc1O
Second: NNC(=O)c1ccc(O)cc1
The activation of the first is lower: -2.69% for the first, 0.375% for the second.

First: CN(C(=O)Cc1ccc(Cl)c(Cl)c1)C(CN1CCCC1)c1cccc(OCC(=O)O)c1 (stereo not given)
Second: CC(Cc1ccc(OCC(=O)O)cc1)NCC(O)c1cccc(Cl)c1 (stereo not given)
The activation of the first is lower: 0.25% for the first, 0.5% for the second.

Compared with `NCC(CP(=O)(O)O)c1ccc(Cl)cc1` (stereo not given), `O=C(O)c1cc[c]([Hg][Cl])cc1` is higher in activation: 0.5% for the first, 1.5% for the second.

Compared with `CC(C)(C)c1o[nH]c(=O)c1CC(N)C(=O)O` (stereo not given), `Cc1[nH]c2ccc(O)cc2c1CCN` is higher in activation: 0.625% for the first, 0.812% for the second.

First: Oc1ccc2c3c1O[C@H]1c4[nH]c5ccccc5c4C[C@@]4(O)C(C2)N(CC2CC2)CCC314 (stereo not given in full)
Second: Oc1ccc2c3c1O[C@H]1c4oc5ccccc5c4C[C@@]4(O)C(C2)N(CC2CC2)CCC314 (stereo not given in full)
The activation of the first is lower: 1.69% for the first, 1.94% for the second.

Going from `COc1ccc2[nH]cc(CCN)c2c1` to `CCOC(=O)c1ncn2c1[C@@H]1CCCN1C(=O)c1cc(OC)ccc1-2`, the activation rises from -2.62% to -0.25%.

Going from `OC1CCCCC1N1CCC(c2ccccc2)CC1` (stereo not given) to `Ic1ccccc1CNC1C2CCN(CC2)C1C(c1ccccc1)c1ccccc1` (stereo not given), the activation rises from -3.5% to 2.31%.

First: CC(=O)c1c(O)c(C)c(O)c(Cc2c(O)c3c(c(C(=O)/C=C/c4ccccc4)c2O)OC(C)(C)C=C3)c1O
Second: c1ccc2c(c1)[I+]c1ccccc1-2
The activation of the first is higher: 7.12% for the first, -4.44% for the second.

Compared with `NC(N)=Nc1ccc2[nH]c3c(c2c1)C[C@@]1(O)[C@H]2Cc4ccc(O)c5c4[C@@]1(CCN2CC1CC1)[C@H]3O5`, `C=CCN1CC[C@]23c4c5ccc(O)c4O[C@@H]2/C(=N/N=C2\CC[C@@]4(O)C6Cc7ccc(O)c8c7[C@@]4(CCN6CC=C)[C@@H]2O8)CC[C@@]3(O)C1C5` is higher in activation: 0.188% for the first, 2.38% for the second.

Going from `C[N+]1(C)CCN(c2ccccc2)CC1` to `C#CCN[C@H](C)Cc1ccccc1`, the activation rises from 0.438% to 1.31%.

Compared with `CN1C2CCC1CC(OC(c1ccccc1)c1ccc(Cl)cc1)C2` (stereo not given), `CN1CCc2cccc(Cl)c2CC1` is lower in activation: 8.88% for the first, 1.31% for the second.

First: CCCN(CCC)CCc1ccc(O)c(O)c1
Second: CCCN(CCC)[C@@H]1CCc2cccc(O)c2C1
The activation of the first is lower: -3.94% for the first, 0.5% for the second.

Going from `CCn1cnc2c(Nc3cccc(Cl)c3)nc(N[C@@H]3CCCC[C@@H]3N)nc21` to `COc1ccc2c(c1)[C@@]13CCCC[C@H]1[C@@H](C2)NCC3`, the activation falls from 3.88% to 0.0625%.

Compared with `NC(=O)c1ccc(OCC(O)CN2CC=C(c3ccc(F)cc3)CC2)cc1` (stereo not given), `COc1ccc2c(c1OC)C(=O)OC2C1c2cc3c(cc2CCN1C)OCO3` (stereo not given) is lower in activation: 4.62% for the first, -4.69% for the second.

First: CCN(CCCl)Cc1ccccc1Br
Second: CCN(CC)c1ncnc2c1ncn2[C@@H]1O[C@H](COP(=O)(O)OP(=O)(O)C(Br)(Br)P(=O)(O)O)[C@@H](O)[C@H]1O
The activation of the first is lower: -8% for the first, 0.312% for the second.

Going from `COc1cc(CC(C)N)c(OC)cc1I` (stereo not given) to `Clc1cc(I)cc(Cl)c1NC1=NCCN1`, the activation rises from 0.562% to 1.69%.

First: OCc1cnc[nH]1
Second: CP(=O)(O)C1=CCNCC1
The activation of the first is higher: 1% for the first, 0.188% for the second.

For `O=S1(=O)N(CCN2CC=C(c3c[nH]c4cc(F)ccc34)CC2)c2cccc3c2N1CCC3`, the activation was 52.8% (active).
With `C[N+](C)(C)CC#CCN1CCCC1=O` the activation was 57.8% (active).
